# Experimental data published in PubChem BioAssay AID652208 (Broad Institute, 2013).
# Results with a measured potency or affinity are listed apart. Activity calls are given as the source filed them.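 Rule for the calls: active = Loss of cell signal with fitted half-effect dose at or below twice the top valid tested dose; inconclusive = Poor fit, or flat fit from -70 to -30 percent; inactive = Half-effect above limit, rising signal, or flat within 30 percent.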
# Test: viability loss in HEK293T cells – cell-based, cherry-picks, cytotoxicity control for HIV Vif inhibitor project, dose response (AID 652208)
# Conditions: CellTiter-Glo luminescence, 24 h; series mostly up to 26 µM
row,SMILES,outcome
1,CCCCCCn1c(N(CC)CC)nc2c1c(=O)[nH]c(=O)n2C,inactive
2,O=C(NCc1ccc(OC(F)(F)F)cc1)c1cccc2c1C(=O)c1ccc(N3CCCCC3)cc1S2(=O)=O,inactive
3,Oc1[nH]c(=S)sc1/C=C1\C(c2ccccc2)=Nc2ccccc21,inactive
4,CCCn1c(=O)c(C(=O)Nc2ncccc2O)c(O)c2ccccc21,inactive
5,CC(=O)Nc1cc(NC(=O)C2C3C=CC(C3)C2C(=O)O)ccc1Cl (configuration not stated),inactive
6,Cc1nc(C)n(CC(=O)N2CCCC(C(=O)c3ccc(C(F)(F)F)cc3)C2)n1 (configuration not stated),inactive
7,CCn1c(SCc2ccc(C(=O)Nc3nccs3)cc2)nnc1-c1ccc(N)cc1,inactive
8,Cc1cc(OCC(C)C)ccc1/C(O)=C1/C(=O)C(=O)N(Cc2cccnc2)C1c1ccncc1 (configuration not stated),inactive
9,CC(=O)Nc1ccc(S(=O)(=O)N2c3ccccc3C(C)=CC2(C)C)cc1,inactive
10,CCC(=O)Nc1ccc(-c2cc3ccccc3oc2=O)cc1,inactive
11,COc1cc(C(C)=O)ccc1OCC(=O)NCC1(N2CCCCC2)CCCCC1,inactive
12,Cc1cccc(C)c1NC(=O)COc1ccc2c(C)c(Cc3ccccc3)c(=O)oc2c1C,inactive
13,CCC(C)n1c(-c2cccs2)nc2nc3ccccc3nc21 (configuration not stated),inactive
14,CCOc1ccc(C(C)=O)cc1COC(=O)c1cc([N+](=O)[O-])ccc1N1CCOCC1,inactive
15,COCCNC(=O)c1nn2c(C(F)(F)F)cc(-c3ccccc3)nc2c1Cl,inactive
16,Cc1nc(-c2ccc(O)c(O)c2)cs1,inactive
17,Cc1ncoc1C(=O)N1CCCC(C(=O)c2ccc(Oc3ccccc3)cc2)C1 (configuration not stated),inactive
18,O=c1[nH]c(=O)n(Cc2ccco2)c2c1C(C(F)(F)F)(C(F)(F)F)N=C(c1ccco1)N2,inactive
19,C=CCNc1sc(C(=O)c2ccc(Br)s2)c(N)c1C#N,inactive

row,SMILES,outcome
1,COc1ccc2cc(CCNS(=O)(=O)c3ccc(NC(C)=O)cc3)c(=O)[nH]c2c1,inactive
2,Oc1ccc(-c2nc(-c3ccc(O)c(O)c3)cs2)cc1,inactive
3,CC(C)CC(=O)Nc1ccc(-c2nnn(CC(=O)NCc3ccco3)n2)cc1,inactive
4,CCOc1ccc(N2C(=O)/C(=C/c3cccs3)N(CC(=O)OC)C2=S)cc1,inactive
5,Nc1nonc1-c1nc2ccccc2n1CC(=O)NC1CCCC1,inactive
6,Cc1cc(C(=O)Nc2c(F)c(F)c(F)c(F)c2F)n(-c2ccccc2)n1,inactive
7,O=C(CN(C(=O)c1csnn1)c1ccc(F)cc1)NCc1ccc2c(c1)OCO2,inactive
8,O=C(CCNC(=O)c1ccco1)Nc1ccc(OC(F)(F)F)cc1,inactive
9,OC(CNCc1ccccc1Cl)COc1ccc(F)cc1 (configuration not stated),inactive
10,COc1cc(-c2cc(=O)c3c(O)c(OC)c(OC)c(O)c3o2)ccc1O,inactive
11,COCCN(C(=O)COC(=O)Cc1ccc(Cl)cc1)c1c(N)n(Cc2ccccc2)c(=O)[nH]c1=O,inactive
12,Cc1ccc(C(=O)NC(CCc2ccccc2)C(=O)O)cc1 (configuration not stated),inactive
13,COc1cccc(NC(=O)NC2(C(F)(F)F)Oc3ccccc3O2)c1,inactive
14,COc1c2ccoc2nc2c(OC)c(OC[C@@H](O)C(C)(C)O)ccc12,inactive
15,O=C(O)CCCCn1c(SCc2ccccc2Cl)nc2ccsc2c1=O,inactive
16,COc1cccc(CNc2ccc3c(c2)CCC3)c1,inactive
17,Cc1ccc(NC(=O)/C=C/C(=O)O)c(NC(=O)c2ccccc2)c1,inactive
18,COc1ccc(CCNc2nnc(Sc3nnnn3-c3ccccc3)s2)cc1OC,inactive
